Compounds with a hit are over-represented: about 3% of the library has one in this group of screens.
Nrf2 activator: activators of Nrf2 (ARE) signaling. AID 624171. 410,000 compounds, 0.31% hits. AREc32 ARE-luciferase reporter (MCF7-derived line), luminescence, 24 h. Potency, µM (series often up to 46.1 µM), for the others: at the top dose activation, hits mostly activators; also: % of control where 0% means no effect; nearly all actives have a fitted effect of over 65% in size
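ARE-driven firefly luciferase activity in AREc32 cells measured after a 24 hr compound exposure at 37 deg C, using Steady-Glo reagent and a 30 min room-temperature hold.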
TrxR1 inh: rat TrxR1 inhibition; O89049; recombinant rTrxR1, NADPH fluorescence consumption, selenite substrate; Potency, µM (series often up to 114 µM), inactives show at the highest dose activity change, negative = inhibition, most hits filed as inhibitors; 390,000 compounds, 1% hits; AID 588453; also: % is scaled to controls: 0 for no effect and ±100 for the full control effect; nearly all actives have a fitted effect of over 65% in size
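Rat TrxR1 (90 nM in the dispensed reagent) was pre-reduced with 400 uM NADPH for 5 min at room temperature, then incubated with compound for 15 min. After 400 uM selenite was added, NADPH fluorescence (Ex 340/Em 450 nm) was followed for 8 min.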
TrxR1 substrate: rat thioredoxin reductase 1 substrate activity; O89049; purified TrxR1 substrate turnover, NADPH consumption readout; Potency, µM (highest dose often 114 µM), for the others: at the highest dose activity change, negative = substrate turnover; 390,000 compounds, 0.01% hits; AID 588456; also: % is scaled to controls: 0 for no effect and ±100 for the full control effect; nearly all actives have a fitted effect of over 50% in size
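Rat TrxR1, dispensed at 90 nM, was prereduced with 400 uM NADPH (final) for 5 min at ~22 deg C, then incubated with compound 15 min before 400 uM selenite. A first-read NADPH fluorescence drop versus no-compound background flagged substrates.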
Nrf2 inh: Nrf2 pathway inhibition; A549 ARE-Fluc reporter, luciferase luminescence, 18-24 h; Potency, µM (highest dose often 46 µM), without a hit: at the top dose activity change, negative = inhibition, hits mostly inhibitors; 360,000 compounds, 2.1% hits; AID 504444; also: % is scaled to controls: 0 for no effect and ±100 for the full control effect; nearly all actives have a fitted effect of over 60% in size
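In this cell-based qHTS, ARE-driven firefly luciferase in A549 cells reports Nrf2 activity; the luminescent signal after BugLite lysis is the measured value, with a prior CellTiter-Fluor read for cell health.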
A549 tox: counter-screen for Nrf2 inhibitors: cytotoxicity in A549 cells; A549 ARE-Fluc cells, CellTiter-Fluor viability, 18-24 h; Potency, µM (highest dose often 46 µM), without a hit: at the top dose activity change, negative = cytotoxicity, hits mostly inhibitors; 390,000 compounds, 0.16% hits; also: % is scaled to controls: 0 for no effect and ±100 for the full control effect
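A549 ARE-Fluc cells in 5% FBS OPTI-MEM, 5000 cells/well, rested 2 h then exposed to compounds in concentration-response for 18-24 h at 37 °C. Viability by CellTiter-Fluor fluorescence (Ex 405/Em 525) after 30 min; luciferase luminescence (BugLite, 15 min, RT) read afterwards.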
GALK inhibitor: galactokinase (human) inhibition; 270,000 compounds, 0.007% hits; P51570; Potency, µM (series often up to 57.5 µM), inactives show at the highest dose activity change, negative = inhibition, most hits filed as inhibitors; Purified GALK, Kinase-Glo residual ATP luminescence; also: % is scaled to controls: 0 for no effect and ±100 for the full control effect
Target sequence (P51570 whole entry, looked up): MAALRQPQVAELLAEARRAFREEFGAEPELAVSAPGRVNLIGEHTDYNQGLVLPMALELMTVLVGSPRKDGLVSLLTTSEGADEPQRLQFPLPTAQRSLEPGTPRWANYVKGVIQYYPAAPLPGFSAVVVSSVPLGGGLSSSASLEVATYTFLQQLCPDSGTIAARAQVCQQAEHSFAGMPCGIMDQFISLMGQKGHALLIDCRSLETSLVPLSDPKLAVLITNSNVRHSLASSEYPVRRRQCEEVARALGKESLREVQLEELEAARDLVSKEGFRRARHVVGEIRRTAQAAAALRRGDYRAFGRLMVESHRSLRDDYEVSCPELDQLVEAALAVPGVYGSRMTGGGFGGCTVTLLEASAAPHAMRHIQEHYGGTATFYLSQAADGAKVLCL
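Compounds were pin-transferred into ATP buffer (35 uM final), then GALK plus galactose (5 nM, 100 uM final) was added. After 1 h at room temperature, Kinase-Glo Plus was added and luminescence read after 10 min.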
* hit, by the source's call; ? = inconclusive; / = no result given; ! = not active in a repeat; [ ] = another dose, or the depositor's remark. Calls follow the shape of the dose curve; as a rule, active = well fitted curve in the direction sought with a large enough effect; inconclusive = small, poorly fitted or top-dose-only effect, or another doubt; inactive = no such curve, though single readings can be large; an effect the other way counts as inactive or inconclusive. Potency is read from the fitted curve at half-maximal effect.

SMILES	Nrf2 activator	TrxR1 inh	TrxR1 substrate	Nrf2 inh	A549 tox	GALK inhibitor
Cc1c(/C=N/NC(=O)c2ccccc2O)c2ccccn2c1C(=O)c1ccc(F)cc1	3%	-17%	-16%	21µM*	18µM*	2%
Cc1cccc(-n2nnnc2S(C)(=O)=O)c1	-4%	1.8µM*	-6%[57.1 µM]	/	?	/
CCOC(=O)c1c(NC(=O)/C=C/C(=O)O)sc(C)c1-c1ccc(F)cc1	?	-13%[57.1 µM]	1%[57.1 µM]	?	-5%	9%
O=C(COC(=O)c1ccc([N+](=O)[O-])o1)Nc1ccc(F)cc1	6%	25µM*	0%	10%	5%	/
COC/C=C/c1cc(F)c(S(=O)(=O)N2CCN(S(=O)(=O)c3ccc4c(c3)OCCO4)CC2)cc1F	/	/	/	-23%	-4%	/
CCOc1ccc(CCNC(=O)c2cccc(-n3c(C)nc4cccnc43)c2C)cc1	0%	16%	2%	?	-1%	/
CCCCN(CCCC)CC1OCc2ccccc2CO1	0%	30%	13%	5%	0%[1.84 µM]	-1%
Cc1cc(/C=N/n2cnnc2)c(C)n1-c1ccc(OCc2ccc(Cl)cc2)cc1	6%	1%	5%	9.2µM*	-10%	0%
Cn1c(N)c(C(=O)CSc2nnc(Cc3cccs3)n2C2CC2)c(=O)n(C)c1=O	2%	6%	5%	7%	1%	/
O=C(C1CCCN(S(=O)(=O)c2ccc(Br)s2)C1)N1CCN(c2ccc(F)cc2)CC1 (centres undefined)	1%	14%	0%	?	-2%	/
CC(=O)OCON[N+]([O-])=NC(C)C	/	16µM*!	4%	15%	-11%	/
Cc1ccc(CNC(=O)CSCc2nc(-c3ccc(Cl)cc3)oc2C)cc1	-1%	4%	30%	21µM*	-8%	/
COc1ccc(OC)c2nc3c(C(=O)NCCN(C)C)cccc3nc12	0%	24%[11.4 µM]	9%[57.1 µM]	5.8µM*	16µM*	/
CCOc1ccc(-c2noc(CSc3nnc(Cc4ccccc4)n3-c3cccc(C)c3)n2)cc1	0%	25%	-4%	26µM*	?	/
CC[N+](CC)(CC)CCOc1ccc(/C=C/c2ccccc2)cc1	-1%	16%	9%	15µM*	-9%	/
CC(C)c1ccc(NC(=O)CN2C(=O)COc3ccc(S(=O)(=O)Nc4ccccc4)cc32)cc1	4%	12%	-12%	-23%	?	/
CCc1cccc(NC(=O)CSc2ncc3c(n2)-c2ccccc2N(CC)S3(=O)=O)c1	1%	-5%[57.1 µM]	-1%[57.1 µM]	?	-1%	/
COc1ccc(C(=O)NCC23C=CC(O2)C2C(=O)N(Cc4ccccc4)C(=O)C23)cc1 (centres undefined)	0%	25µM*	-1%	?	/	2%
C/C(=N\NC(=S)NCc1ccccc1)c1ccco1	?	79µM*	-12%	-4%	2%	0%
CCn1cc(C(=O)N2CCN(c3cccc(Cl)c3)CC2)c(=O)c2cc(S(=O)(=O)N3CCC(C)CC3)ccc21	0%	16%	1%	21µM*	-4%	/
N#CCCCN1C(=O)C(=C(C#N)C#N)c2ccccc21	?	13µM*	-4%	?	-7%	-1%
COc1ccc(OC)c(NC(=O)CSc2nncc3ccccc23)c1	0%	-13%	-5%	-10%	?	-1%
COc1ccc(NS(=O)(=O)c2cccc(NC(=O)CCC(=O)c3cccs3)c2)cc1	0%	-11%	-8%	-3%	-11%	-2%
O=C(CCN1C(=O)c2ccccc2Sc2ncccc21)Nc1ccc(F)cc1F	0%	-11%	-10%	14%	-2%	/
COc1ccc(NC(=O)N2CCCc3ccccc32)cc1	4%	-2%	0%	26%	/	6%
SMILES	Nrf2 activator	TrxR1 inh	TrxR1 substrate	Nrf2 inh	A549 tox	GALK inhibitor
CNC(=O)c1ccc2nc(-c3cccc(C)c3)c(-c3cccc(C)c3)nc2c1	/	5%	34%	-21%	-1%	/
Cc1ccc(S(=O)(=O)NCC2CCC(C(=O)N(C)Cc3ccccc3)CC2)cc1 (centres undefined)	1%	17%[57.1 µM]	-3%[57.1 µM]	/	1%	/
CC1=CN2C(=N)/C(=C/c3ccc([N+](=O)[O-])o3)C(=O)N=C2S1	?	2.5µM*	-16%	4%	-10%	3%
Brc1ccc(-c2nc3ccccc3s2)s1	11µM*	-8%	5%	?	5%	7%
O=C(Nc1ccc(Br)cc1)c1cccc(S(=O)(=O)Nc2ccccn2)c1	1%	27%	11%	13µM*	?	-3%
CCCN(CCC)C(=O)c1cc([N+](=O)[O-])cc2c1-c1ccc([N+](=O)[O-])cc1C2=C(C#N)C#N	9%	13µM*	-8%	-2%	?	-2%
Cc1cccc(NC(=O)CSc2nccn2-c2cccc(Cl)c2)c1C	-1%	22%[57.1 µM]	9%[57.1 µM]	/	7%	/
CC(=O)c1ccc(NC(=O)CN(C)S(=O)(=O)c2cc3c(cc2Cl)NC(=O)CO3)cc1	0%	8%[57.1 µM]	5%[57.1 µM]	/	4%	/
c1ccc(CNc2ncnc3c2oc2ccccc23)nc1	5%	18%	7%[0.457 µM]	?	12%	-2%
CCOC(=O)Cc1csc(NC(=O)/C=C\c2ccccc2Cl)n1	?	16%[57.1 µM]	0%[57.1 µM]	26µM*	-16%	0%
COc1ccc(NC(=O)COC(=O)c2c3c(nc4ccccc24)CCCC3)cc1Cl	-1%	13%	3%	23µM*	?	0%
O=C(O)c1cccc(-n2cccc2/C=C/[N+](=O)[O-])c1	0%	10µM*	6%	11%	0%	4%
Cc1ccc(NC(=O)c2noc3c2CCC3)cc1C	0%	50µM*	13%	?	-20%	1%
CC(C)[C@H](NC(=O)c1ccc(C(C)(C)C)cc1)C(=O)N1CCN(Cc2ccc3c(c2)OCO3)CC1	2%	6%	-13%	21µM*	?	/
COc1ccccc1N(CC(=O)NC1CC2CCC1C2)S(=O)(=O)c1ccc(C)cc1 (centres undefined)	1%	-8%	-13%	18µM*	-18%	2%
Cc1ccccc1NC(=O)c1c2c(nc3ccccc13)C(=O)N(C1CCCCC1)C2	6%	10%[57.1 µM]	0%[57.1 µM]	27%	-3%	/
CCOC(=O)c1sc2nc(-c3ccco3)c3c(c2c1N)CC(C)(C)OC3	?	7.9µM*	-6%	?	?	1%

Compound activity as filed in PubChem.
